Laboratory results from PubChem BioAssay.
“And” between values parts separate entries of the source, which are not always exact repeats. Identical values can stand only once. Inconclusive results are not listed. The source made the active and inactive calls.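 How the source made its calls, unless noted: active means normalized viability below 100% at a tested concentration; inactive means the rest.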

Tests used:
[1] = test system: Aerobactin synthetase IucA (Klebsiella pneumoniae); assay: inhibition of K. pneumoniae IucA enzyme – biochemical, Tocris library, absorbance (AID 1345561; call rule not given here;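 further: 100% = enzyme without compound and 0% = no enzyme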); conditions: purified IucA enzyme assay, absorbance (OD) read-out; stronger effect = lower value;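 tested at 8 µM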
[2] = viability loss in pontine glioma line – cell-based, SU-DIPG-XVII, MIPE5.0, CellTiter-Glo, qHTS, dose response (AID 1347060; cut-off not given, nearly all actives have AC50 up to about 26 µM;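 on AC50: cells exposed to compound for 48 hours before viability readout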); conditions: CellTiter-Glo ATP luminescence
[3] = viability loss in pontine glioma line – cell-based, JHH-DIPG-1, MIPE4.0, CellTiter-Glo, qHTS, dose response (AID 1347062; cut-off not given, nearly all actives have AC50 up to about 27 µM); conditions: JHH-DIPG-1 viability, CellTiter-Glo ATP luminescence
[4] = viability loss in pontine glioma line – cell-based, SU-DIPG-XXV, MIPE5.0, CellTiter-Glo, qHTS, dose response (AID 1347065; cut-off not given, nearly all actives have AC50 up to about 26 µM;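 further: cells exposed to compound for 48 hours before ATP readout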); conditions: CellTiter-Glo ATP luminescence
[5] = growth inhibition of DIPG cells – cell-based, MIPE4.0 library, CellTiter-Glo luminescence, qHTS (AID 1347066; cut-off not given, nearly all actives have AC50 up to about 30 µM;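 further: cells exposed to compound for 48 hours before readout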); conditions: SU-DIPG-VI viability, CellTiter-Glo ATP luminescence
[6] = JHH-DIPG-1 glioma cell viability, MIPE5.0 library, CellTiter-Glo luminescence, qHTS (AID 1347067; cut-off not given, nearly all actives have AC50 up to about 26 µM;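 further: cells exposed to compound for 48 hours before readout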); conditions: JHH-DIPG-1 glioma viability, CellTiter-Glo ATP luminescence
[7] = viability loss with induced miR-34 in A549 – imaging, A549 dox-inducible miR-34, nuclei and caspase counts, primary screen (AID 1347080;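 active means compounds whose cell count with miR-34 switched on is under 0.7 times the count with it off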); conditions: A549 miR-34 inducible, Hoechst nuclei count, 48 h
[8] = MELAS cybrid and Rieske KO viability enhancers – cell-based, MELAS cybrids, Rieske KO mouse fibroblasts, CellTiter-Glo, primary screen (AID 1508586;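 active means mean z-score across replicates of 1.96 or higher in either the MELAS or the Rieske mutant cell line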;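 further: z relative to plate mean and SD of compound and empty wells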); conditions: low glucose
[9] = galactose survival enhancers in mitochondrial complex I cybrids – cell-based, galactose medium, ATP luminescence, primary screen (AID 1645843;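 active means z-score of at least 1.8 in each of two replicates, scored against plate mean and spread of sample wells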;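 further: positive z means more ATP and so rescue of galactose-driven cybrid death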); conditions: complex I mutant cybrid cells, 72 h, stronger effect = higher value
[10] = viability loss in pontine glioma line – cell-based, SU-DIPG-XIII, MIPE4.0, CellTiter-Glo, qHTS, dose response (AID 1347061; cut-off not given, nearly all actives have AC50 up to about 37 µM;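 further: cells exposed to compound for 48 hours before readout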); conditions: CellTiter-Glo ATP luminescence
[11] = viability loss in pontine glioma line – cell-based, SU-DIPG-IV, MIPE4.0, CellTiter-Glo, qHTS, dose response (AID 1347063; cut-off not given, nearly all actives have AC50 up to about 30 µM;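 further: compound exposure lasted 48 hours before the viability readout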); conditions: CellTiter-Glo ATP luminescence
[12] = growth inhibition of DIPG cells – cell-based, MIPE5.0 library, qHTS (AID 1347068; cut-off not given, nearly all actives have IC50 up to about 30 µM); conditions: SU-DIPG-XXV viability
[13] = compounds altering HSF1 focus formation in cells – imaging, Selleck Cancer Library (AID 1347162; in the data active means plate-normalised HSF1 focus index below about 0.46); conditions: human cells, HSF1 nuclear foci imaging, at 10 µM; SSMD: measured here: HSF1 foci SSMD mean; cell count: measured here: cell number; plate-normalised HSF1 focus index: stronger effect = lower value
[14] = drug combination growth inhibition, ovarian cancer – cell-based, oncology-focused library, rucaparib conditional, profiling panel (AID 1508598); conditions: patient-derived ovarian cancer cells, CellTiter-Glo viability, 144 h, stronger effect = lower value
[15] = viability loss in pontine glioma line – cell-based, SU-DIPG-XIII, MIPE5.0, CellTiter-Glo, qHTS, dose response (AID 1347064; cut-off not given, nearly all actives have AC50 up to about 23 µM); conditions: CellTiter-Glo ATP luminescence
[16] = stronger effect = lower value, cell number ratio, induced over uninduced
[17] = measured here: relative caspase fold change +Dox/-Dox
[18] = measured here: total cells with miR-34 induction, stronger effect = lower value
[19] = measured here: total cells without miR-34 induction
[20] = MELAS cybrid survival, CellTiter-Glo 48 h, stronger effect = higher value
[21] = Rieske KO mouse fibroblast survival, CellTiter-Glo 72 h

COc1cc2nccc(Oc3ccc(NC(=O)Nc4ccc(F)cc4F)c(F)c3)c2cc1OC
inactive: remaining activity [1] 115% | outcome [3] | outcome [5] | fold change [7, 16] 0.97 and 0.906 | z-score [8, 20] -0.553 | z-score [9] -0.37
2020 and 3280: cell count [7, 19]
1.3 and 1.55: fold change [7, 17]
1960 and 2970: cell count [7, 18]
0.363: z-score [8, 21]
active: AC50 [2] 5.25 µM | AC50 [4] 3.32 µM | AC50 [6] 4.17 µM

N#Cc1c(O)c2c(-c3ccc(-c4ccccc4O)cc3)csc2[nH]c1=O
10000 and 9660: cell count [7, 18]
1.29: z-score [8, 21]
inactive: remaining activity [1] 103% | outcome [2] | outcome [10] | outcome [3] | outcome [11] | outcome [4] | outcome [5] | outcome [6] | outcome [12] | fold change [7, 16] 0.919 and 1.01 | plate-normalised HSF1 focus index [13] 1.12 | z-score [8, 20] -0.277 | viability ([14]; at 0.000305 µM, OCI-C5x cells, with rucaparib 10 µM, 100% = cells with rucaparib alone) 106% | viability ([14]; at 0.000305 µM, OCI-C5x cells, without rucaparib) 121% | viability ([14]; at 0.000305 µM, OCI-P5x cells, with rucaparib 20 µM, 100% = cells with rucaparib alone) 114% | viability ([14]; at 0.000305 µM, OCI-P5x cells, without rucaparib) 119% | viability ([14]; at 0.00122 µM, OCI-C5x cells, with rucaparib 10 µM, 100% = cells with rucaparib alone) 115% | viability ([14]; at 0.00122 µM, OCI-C5x cells, without rucaparib) 131% | viability ([14]; at 0.00122 µM, OCI-P5x cells, with rucaparib 20 µM, 100% = cells with rucaparib alone) 119% | viability ([14]; at 0.00122 µM, OCI-P5x cells, without rucaparib) 107% | viability ([14]; at 0.00488 µM, OCI-C5x cells, with rucaparib 10 µM, 100% = cells with rucaparib alone) 111% | viability ([14]; at 0.00488 µM, OCI-C5x cells, without rucaparib) 126% | viability ([14]; at 0.00488 µM, OCI-P5x cells, with rucaparib 20 µM, 100% = cells with rucaparib alone) 116% | viability ([14]; at 0.00488 µM, OCI-P5x cells, without rucaparib) 113% | viability ([14]; at 0.0195 µM, OCI-C5x cells, with rucaparib 10 µM, 100% = cells with rucaparib alone) 112% | viability ([14]; at 0.0195 µM, OCI-C5x cells, without rucaparib) 122% | viability ([14]; at 0.0195 µM, OCI-P5x cells, with rucaparib 20 µM, 100% = cells with rucaparib alone) 116% | viability ([14]; at 0.0195 µM, OCI-P5x cells, without rucaparib) 114% | viability ([14]; at 0.0781 µM, OCI-C5x cells, with rucaparib 10 µM, 100% = cells with rucaparib alone) 113% | viability ([14]; at 0.0781 µM, OCI-C5x cells, without rucaparib) 127% | viability ([14]; at 0.0781 µM, OCI-P5x cells, with rucaparib 20 µM, 100% = cells with rucaparib alone) 119% | viability ([14]; at 0.0781 µM, OCI-P5x cells, without rucaparib) 115% | viability ([14]; at 0.313 µM, OCI-C5x cells, with rucaparib 10 µM, 100% = cells with rucaparib alone) 115% | viability ([14]; at 0.313 µM, OCI-C5x cells, without rucaparib) 134% | viability ([14]; at 0.313 µM, OCI-P5x cells, with rucaparib 20 µM, 100% = cells with rucaparib alone) 117% | viability ([14]; at 0.313 µM, OCI-P5x cells, without rucaparib) 118% | viability ([14]; at 1.25 µM, OCI-C5x cells, with rucaparib 10 µM, 100% = cells with rucaparib alone) 112% | viability ([14]; at 1.25 µM, OCI-C5x cells, without rucaparib) 140% | viability ([14]; at 1.25 µM, OCI-P5x cells, with rucaparib 20 µM, 100% = cells with rucaparib alone) 107% | viability ([14]; at 1.25 µM, OCI-P5x cells, without rucaparib) 107% | viability ([14]; at 5 µM, OCI-C5x cells, with rucaparib 10 µM, 100% = cells with rucaparib alone) 118% | viability ([14]; at 5 µM, OCI-C5x cells, without rucaparib) 135% | z-score [9] 1.98
0.924 and 1.54: fold change [7, 17]
7410: cell count [13]
3.35: SSMD [13]
10900 and 9540: cell count [7, 19]
active: viability ([14]; at 5 µM, OCI-P5x cells, with rucaparib 20 µM, 100% = cells with rucaparib alone) 92.2% | viability ([14]; at 5 µM, OCI-P5x cells, without rucaparib) 90.6%

N[C@H](CSC(c1ccccc1)(c1ccccc1)c1ccccc1)C(=O)O
8660: cell count [7, 19]
1.4: fold change [7, 17]
7800: cell count [7, 18]
inactive: remaining activity [1] 104% | outcome [2] | outcome [10] | outcome [3] | outcome [15] | outcome [5] | outcome [12] | fold change [7, 16] 0.901 | z-score [9] 0.555
